Screening results from PubChem.
Most compounds without a hit are left out; they make up all but 2.9% or so of the library.
PLC-gamma1 inh: PLC-gamma1 enzyme inhibitors, primary screen, biochemical, fluorescence, purified enzyme; inhibition, % at 12.2 µM; AID 720700, 2013; fluorogenic substrate; 1-phosphatidylinositol 4,5-bisphosphate phosphodiesterase gamma-1 (Homo sapiens), P19174; 0.84% of 370,000 active; in the data active = inhibition above about 9.5%
PLC-beta3 inh: human PLC-beta3 inhibitors, primary screen, biochemical, fluorescence. 1-phosphatidylinositol 4,5-bisphosphate phosphodiesterase beta-3 (Homo sapiens), Q01970. 0.18% of 370,000 active. Purified PLC-beta3, fluorogenic substrate. AID 720704, 2013. inhibition, % at 12.2 µM; in the data active = inhibition above about 11%;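 note: 0% = median of compound wells on plate and 100% = full blocker control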
ADAM17 inh: ADAM17 inhibitors, primary screen, biochemical, QFRET | Disintegrin and metalloproteinase domain-containing protein 17 (Homo sapiens), P78536 | recombinant ADAM17, EDANS/DABCYL FRET peptide cleavage | inhibition, % at 6.95 µM | 0.83% of 370,000 active;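 active = inhibition above the mean of compounds lying between control limits plus 3 SD, set per campaign, cut at about 8.5% in these data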;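 note: 0% = DMSO-only wells as the low control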
KLK7 zymogen act: proKLK7 zymogen activators, primary screen, biochemical, fluorescence intensity. AID 652039, 2013. activation, % at 7 µM. 0.9% of 370,000 active. purified proKLK7, EDANS-DABCYL substrate fluorescence; 100% is mature enzyme control, 0% vehicle;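 active = activation above the mean of all tested compounds plus 3 SD, computed per campaign excluding outliers beyond control limits, cut at about 13% in these data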
Target sequence (P49862 whole entry, looked up): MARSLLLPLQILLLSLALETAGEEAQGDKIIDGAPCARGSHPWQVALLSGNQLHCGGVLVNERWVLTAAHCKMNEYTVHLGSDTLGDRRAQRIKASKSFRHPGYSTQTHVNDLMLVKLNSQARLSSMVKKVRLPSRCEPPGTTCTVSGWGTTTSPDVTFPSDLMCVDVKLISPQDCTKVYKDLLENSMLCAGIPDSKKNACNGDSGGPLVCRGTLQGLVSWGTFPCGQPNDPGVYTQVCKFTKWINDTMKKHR
ADAM10 inh: human ADAM10 inhibitors, primary screen, biochemical, QFRET, HTS; 0.62% of 370,000 active; AID 720582, 2013; inhibition, % at 7 µM; recombinant ADAM10, EDANS/DABCYL FRET peptide cleavage, 3 h; Disintegrin and metalloproteinase domain-containing protein 10 (Homo sapiens), O14672;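 active = inhibition above a per-campaign cutoff equal to the mean of compounds falling between control-based bounds plus 3 SD, cut at about 20% in these data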;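 note: 0% = DMSO wells while the 100% control is not disclosed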
ADAM10 confirm: human ADAM10 inhibitors, confirmation, biochemical, QFRET, triplicate; shares compounds with ADAM10 inh; ADAM10 QFRET peptide cleavage, EDANS fluorescence; inhibition, % at 6.95 µM; 1% of 2,100 active;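 active = inhibition above about 20% chosen separately for each screening run, limit read from the data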;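 note: 0% = DMSO wells and 100% = marimastat wells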
ADAM17 counter: ADAM17 inhibitors, counter-screen for ADAM10 exosite inhibitor project, biochemical, QFRET, high throughput. inhibition, % at 6.95 µM. 0.5% of 2,100 active. shares compounds with ADAM10 inh. ADAM17 QFRET peptide cleavage, EDANS fluorescence. AID 743214, 2013;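 active = mean triplicate inhibition above the solvent-only control wells' mean plus 3 SD, cut at about 12% in these data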;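 note: 0% = DMSO wells and 100% = marimastat wells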
ADAM10 counter: ADAM10 inhibitors, counter-screen for ADAM17 exosite inhibitor project, biochemical, FRET, human ADAM10; shares compounds with ADAM17 inh; recombinant ADAM10, EDANS/DABCYL FRET peptide cleavage, 3 h; inhibition, % at 6.95 µM; 47% of 2,900 active;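 active = mean inhibition over the triplicate runs exceeds the activity threshold set in the earlier primary screen, cut at about 20% in these data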;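 note: 0% = DMSO wells and 100% = marimastat wells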
ADAM17 confirm: ADAM17 inhibitors, hit retest, confirmation, biochemical, QFRET peptide cleavage; 65% of 2,900 active; recombinant ADAM17, EDANS/DABCYL QFRET peptide cleavage; shares compounds with ADAM17 inh; inhibition, % at 6.95 µM;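 active = mean inhibition across replicates above the hit cutoff set in the primary screen, cut at about 8.5% in these data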;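 note: 0% = DMSO wells and 100% = marimastat wells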
An asterisk follows results filed as active.

N=c1c2c(ccn1Cc1ccccc1)Oc1ccc3ccccc3c1C2c1ccccc1 (stereo not drawn) was read as PLC-gamma1 inh 0, PLC-beta3 inh -6, ADAM17 inh 7 and ADAM10 inh 18.
For Cc1ccc(C2CN(C)C3(C(=O)Nc4ccccc43)C23COc2ccccc2C3=O)cc1 (stereo not drawn) the results were PLC-gamma1 inh 1, PLC-beta3 inh 1, ADAM17 inh 9.6*, KLK7 zymogen act 0, ADAM10 inh 27*, ADAM10 confirm 7, ADAM17 counter 3, ADAM10 counter 35* and ADAM17 confirm 19*.
Screening C/C(=N\N=C(/N)SC1CC(=O)N(c2ccc(Br)cc2)C1=O)c1cccs1 (stereo not drawn) returned PLC-gamma1 inh 5, PLC-beta3 inh 4, ADAM17 inh 12*, KLK7 zymogen act 0, ADAM10 inh 24*, ADAM10 confirm 5, ADAM17 counter 2, ADAM10 counter 20 and ADAM17 confirm 20*.
Screening Cc1cc(NC(=O)CS(=O)(=O)c2cn(Cc3cccc(Br)c3)c3ccccc23)no1 returned PLC-gamma1 inh 4, PLC-beta3 inh -8, ADAM17 inh 10*, KLK7 zymogen act 0, ADAM10 inh 24*, ADAM10 confirm 3, ADAM17 counter 1, ADAM10 counter 8 and ADAM17 confirm 8.7*.
Screening CCOC(=O)c1ccc(N/C(=N\S(=O)(=O)c2ccc(F)cc2F)c2ccccc2)cc1 returned PLC-gamma1 inh 3, PLC-beta3 inh 4, ADAM17 inh 12*, KLK7 zymogen act 1, ADAM10 inh 30*, ADAM10 confirm 3, ADAM17 counter 1, ADAM10 counter 27* and ADAM17 confirm 18*.
`Cc1ccc(NC(=O)c2cc3cc(OC(F)(F)F)ccc3[nH]2)cc1` gave PLC-gamma1 inh -22, PLC-beta3 inh -34, ADAM17 inh -21, KLK7 zymogen act -1 and ADAM10 inh -36.
`Cc1ccc(-c2cc(-c3nnc(SCC(=O)N4c5ccccc5Sc5ccc(Cl)cc54)n3N)[nH]n2)cc1` gave PLC-gamma1 inh 1, PLC-beta3 inh 3, ADAM17 inh 1, KLK7 zymogen act 0 and ADAM10 inh 0.
Screening COc1cc2c(cc1NC(=O)COc1ccccc1OC)oc1ccccc12 returned PLC-gamma1 inh 1, PLC-beta3 inh 2, ADAM17 inh -5, KLK7 zymogen act 0 and ADAM10 inh 2.
Screening O=C(Nc1ccccc1Oc1ccccc1)c1cc([N+](=O)[O-])ccc1Cl returned PLC-gamma1 inh 2, PLC-beta3 inh -5, ADAM17 inh 8.9*, KLK7 zymogen act 0, ADAM10 inh -3, ADAM10 counter 0 and ADAM17 confirm 3.
